# Assay results reported in PubChem BioAssay (NCI).
# Compounds without any hit were thinned out: in the full panel of roughly 79,000, 15% have a hit. Values without a mark were called inactive. Activity calls are given as the source filed them. Cut-off read from the data, not from the text of the source: active = growth inhibition above about 70%; inactive = the rest.
# Columns and labels:
# [1] = NCI Yeast Anticancer Drug Screen. Data for the rad52 strain (AID 147);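 note: 0% = growth of vehicle-treated control cultures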; settings: S. cerevisiae rad52 mutant growth inhibition, hits give high values
# Procedure, shortened: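 Yeast strain carrying a DNA damage repair alteration was exposed to test compounds. Growth inhibition was measured relative to vehicle-treated controls.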
# [2] = NCI Yeast Anticancer Drug Screen. Data for the wt1 strain (AID 149);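 note: 0% = growth of vehicle-treated wt1 cultures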; settings: S. cerevisiae wt1 strain (SPY 50644) growth inhibition, hits give high values
# Procedure, shortened: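 Readout: yeast growth inhibition, normalised to vehicle controls, in the wt1 strain exposed to test compounds.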
# [3] = NCI Yeast Anticancer Drug Screen. Data for the rad50EPP+ strain (AID 151);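 note: 0% = growth of vehicle-treated control cultures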; settings: S. cerevisiae rad50 mutant strain, hits give high values
# Procedure, shortened: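 Yeast strain carrying rad50 alteration (rad50EPP+) exposed to compounds; growth inhibition measured relative to vehicle-treated controls.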
# [4] = NCI Yeast Anticancer Drug Screen. Data for the mgt1 strain (AID 153); settings: S. cerevisiae mgt1 mutant growth inhibition, hits give high values
# Procedure, shortened: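 Yeast mgt1 strain (DNA repair/cell-cycle alteration panel) exposed to compounds; growth inhibition measured relative to vehicle-treated controls.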
# [5] = NCI Yeast Anticancer Drug Screen. Data for the rad50 strain (AID 155);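 note: 0% = growth of vehicle-only cultures of the same strain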; settings: S. cerevisiae rad50 strain growth inhibition, hits give high values
# Procedure, shortened: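 Compounds were tested on a yeast strain with an engineered DNA damage repair alteration; the reported value is growth inhibition normalised to vehicle treatment.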
# [6] = NCI Yeast Anticancer Drug Screen. Data for the mec2-1 strain (AID 157); settings: S. cerevisiae mec2-1 strain, hits give high values
# Procedure, shortened: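 mec2-1 yeast strain, carrying an alteration in DNA damage repair or cell cycle control, was exposed to compounds; growth inhibition was measured relative to vehicle-treated controls.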
# [7] = NCI Yeast Anticancer Drug Screen. Data for the rad14 strain (AID 159);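 note: 0% = growth of vehicle-treated control cultures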; settings: S. cerevisiae rad14 strain growth inhibition, hits give high values
# Procedure, shortened: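 Compound-treated yeast with a defined DNA-repair lesion; growth inhibition normalised to vehicle-treated cultures.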
# [8] = NCI Yeast Anticancer Drug Screen. Data for the sgs1 mgt1 strain (AID 161);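 note: 0% = growth of cultures given vehicle only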; settings: S. cerevisiae sgs1 mgt1 strain, hits give high values
# Procedure, shortened: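 Compounds are added to genetically altered yeast, and growth is compared with cultures given vehicle alone to give percent inhibition.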
# [9] = NCI Yeast Anticancer Drug Screen. Data for the CLN2oe strain (AID 163);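 note: 0% = growth of vehicle-only control cultures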; settings: S. cerevisiae CLN2oe strain, hits give high values
# Procedure, shortened: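 Yeast cells carrying a defined cell-cycle control alteration were exposed to test compounds. Growth inhibition was scored against vehicle-treated control cultures.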
# [10] = NCI Yeast Anticancer Drug Screen. Data for the cln2 rad14 strain (AID 165);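 note: 0% = growth equal to vehicle treated cultures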; settings: S. cerevisiae cln2 rad14 strain, hits give high values
# Procedure, shortened: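 Yeast carrying cln2 and rad14 alterations (cell cycle control and DNA damage repair) were exposed to compounds. Growth inhibition was measured against vehicle-treated controls.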
# [11] = NCI Yeast Anticancer Drug Screen. Data for the bub3 strain (AID 167); settings: S. cerevisiae bub3 mutant strain, hits give high values
# Procedure, shortened: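 Growth of a checkpoint-deficient yeast mutant is measured after compound exposure. Values represent inhibition relative to vehicle.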
# [12] = NCI Yeast Anticancer Drug Screen. Data for the wt2 strain (AID 169);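 note: 0% = growth of vehicle-treated yeast cultures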; settings: S. cerevisiae wt2 strain growth inhibition, hits give high values
# Procedure, shortened: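 Yeast cells were exposed to test compounds, and growth inhibition was measured relative to vehicle-treated controls.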
# [13] = NCI Yeast Anticancer Drug Screen. Data for the mlh1 strain (AID 171);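 note: 0% = growth of vehicle-treated control cultures of the same strain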; settings: S. cerevisiae mlh1 strain growth inhibition, hits give high values
# Procedure, shortened: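 Yeast carrying a defined genetic alteration in DNA damage repair or cell cycle control were exposed to test compounds. Growth inhibition was measured relative to vehicle-treated controls.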
# [14] = NCI Yeast Anticancer Drug Screen. Data for the sgs1 strain (AID 173);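 note: 0% = growth of vehicle-only control cultures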; settings: S. cerevisiae sgs1 mutant, hits give high values
# Procedure, shortened: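 Yeast mutant strains carrying defined defects in DNA damage repair or cell cycle control were exposed to test compounds. Growth inhibition was scored against vehicle-treated controls.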
# [15] = NCI Yeast Anticancer Drug Screen. Data for the mlh1 rad18 strain (AID 175); settings: S. cerevisiae mlh1 rad18 strain growth inhibition, hits give high values
# Procedure, shortened: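 Growth inhibition of the yeast strain was measured after compound exposure and expressed relative to vehicle-treated controls. The strain carries defined defects in DNA damage repair.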
# [16] = NCI Yeast Anticancer Drug Screen. Data for the rad18 strain (AID 177); settings: S. cerevisiae rad18 mutant growth inhibition, hits give high values
# Procedure, shortened: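 Yeast carrying a defined DNA damage repair alteration were exposed to compounds. Growth inhibition was expressed relative to vehicle-treated controls.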
# [17] = at 5.0 µM (retest, dose inferred, filed as 0.5)
# [18] = at 50.0 µM (retest, dose inferred, filed as 5.0)
smiles,measurement,setting,value
COC(=O)c1ccc([N+](=O)[O-])c(O)c1,growth inhibition,[1]; at 1.2 µM,-5%
same,growth inhibition,[1]; at 3.7 µM,-3%
same,growth inhibition,[1]; at 11.0 µM,17%
same,growth inhibition,[1]; at 33.0 µM,49%
same,growth inhibition,[1]; at 100.0 µM,98% (active)
same,growth inhibition,[2]; at 1.2 µM,-12%
same,growth inhibition,[2]; at 3.7 µM,-10%
same,growth inhibition,[2]; at 11.0 µM,3%
same,growth inhibition,[2]; at 33.0 µM,28%
same,growth inhibition,[2]; at 100.0 µM,98% (active)
same,growth inhibition,[3]; at 1.2 µM,-3%
same,growth inhibition,[3]; at 3.7 µM,-25%
same,growth inhibition,[3]; at 11.0 µM,3%
same,growth inhibition,[3]; at 33.0 µM,76% (active)
same,growth inhibition,[3]; at 100.0 µM,99% (active)
same,growth inhibition,[4]; at 1.2 µM,-15%
same,growth inhibition,[4]; at 3.7 µM,-13%
same,growth inhibition,[4]; at 11.0 µM,-4%
same,growth inhibition,[4]; at 33.0 µM,44%
same,growth inhibition,[4]; at 100.0 µM,98% (active)
same,growth inhibition,[5]; at 1.2 µM,-5%
same,growth inhibition,[5]; at 3.7 µM,-28%
same,growth inhibition,[5]; [17],2%
same,growth inhibition,[5]; at 11.0 µM,-17%
same,growth inhibition,[5]; at 33.0 µM,37%
same,growth inhibition,[5]; [18],65%
same,growth inhibition,[5]; at 50.0 µM,77.5% (active)
same,growth inhibition,[5]; at 100.0 µM,97% (active)
same,growth inhibition,[6]; at 1.2 µM,-26%
same,growth inhibition,[6]; at 3.7 µM,-23%
same,growth inhibition,[6]; [17],-7%
same,growth inhibition,[6]; at 11.0 µM,-4%
same,growth inhibition,[6]; at 33.0 µM,35%
same,growth inhibition,[6]; [18],75% (active)
same,growth inhibition,[6]; at 50.0 µM,85% (active)
same,growth inhibition,[6]; at 100.0 µM,99% (active)
same,growth inhibition,[7]; at 1.2 µM,-16%
same,growth inhibition,[7]; at 3.7 µM,-13%
same,growth inhibition,[7]; at 11.0 µM,-7%
same,growth inhibition,[7]; at 33.0 µM,27%
same,growth inhibition,[7]; at 100.0 µM,98% (active)
same,growth inhibition,[8]; [17],5%
same,growth inhibition,[8]; [18],4%
same,growth inhibition,[8]; at 50.0 µM,89.7% (active)
same,growth inhibition,[9]; at 1.2 µM,-6%
same,growth inhibition,[9]; at 3.7 µM,1%
same,growth inhibition,[9]; at 11.0 µM,1%
same,growth inhibition,[9]; at 33.0 µM,35%
same,growth inhibition,[9]; at 100.0 µM,98% (active)
same,growth inhibition,[10]; [17],-2%
same,growth inhibition,[10]; [18],65%
same,growth inhibition,[10]; at 50.0 µM,58.3%
same,growth inhibition,[11]; at 1.2 µM,-22%
same,growth inhibition,[11]; at 3.7 µM,-31%
same,growth inhibition,[11]; [17],-7%
same,growth inhibition,[11]; at 11.0 µM,-20%
same,growth inhibition,[11]; at 33.0 µM,6%
same,growth inhibition,[11]; [18],56%
same,growth inhibition,[11]; at 50.0 µM,78.9% (active)
same,growth inhibition,[11]; at 100.0 µM,99% (active)
same,growth inhibition,[12]; at 1.2 µM,3%
same,growth inhibition,[12]; at 3.7 µM,7%
same,growth inhibition,[12]; at 11.0 µM,4%
same,growth inhibition,[12]; at 33.0 µM,63%
same,growth inhibition,[12]; at 100.0 µM,99% (active)
same,growth inhibition,[13]; at 1.2 µM,-4%
same,growth inhibition,[13]; at 3.7 µM,-1%
same,growth inhibition,[13]; at 11.0 µM,7%
same,growth inhibition,[13]; at 33.0 µM,67%
same,growth inhibition,[13]; at 100.0 µM,99% (active)
same,growth inhibition,[14]; at 1.2 µM,22%
same,growth inhibition,[14]; at 3.7 µM,32%
same,growth inhibition,[14]; at 11.0 µM,21%
same,growth inhibition,[14]; at 33.0 µM,81% (active)
same,growth inhibition,[14]; at 100.0 µM,98% (active)
same,growth inhibition,[15]; [17],-28%
same,growth inhibition,[15]; [18],88% (active)
same,growth inhibition,[15]; at 50.0 µM,72.9% (active)
same,growth inhibition,[16]; at 1.2 µM,-9%
same,growth inhibition,[16]; at 3.7 µM,-2%
same,growth inhibition,[16]; at 11.0 µM,8%
same,growth inhibition,[16]; at 33.0 µM,52%
same,growth inhibition,[16]; at 100.0 µM,98% (active)
OCC(Cn1cncn1)(c1ccc(F)cc1F)n1cncn1 (stereo unspecified),growth inhibition,[1]; at 1.2 µM,35%
same,growth inhibition,[1]; at 3.7 µM,57%
same,growth inhibition,[1]; at 11.0 µM,63%
same,growth inhibition,[1]; at 33.0 µM,66%
same,growth inhibition,[1]; at 100.0 µM,65%
same,growth inhibition,[2]; at 1.2 µM,13%
same,growth inhibition,[2]; at 3.7 µM,40%
same,growth inhibition,[2]; at 11.0 µM,45%
same,growth inhibition,[2]; at 33.0 µM,43%
same,growth inhibition,[2]; at 100.0 µM,42%
same,growth inhibition,[3]; at 1.2 µM,2%
same,growth inhibition,[3]; at 3.7 µM,28%
same,growth inhibition,[3]; at 11.0 µM,86% (active)
same,growth inhibition,[3]; at 33.0 µM,92% (active)
same,growth inhibition,[3]; at 100.0 µM,94% (active)
same,growth inhibition,[4]; at 1.2 µM,33%
same,growth inhibition,[4]; at 3.7 µM,62%
same,growth inhibition,[4]; at 11.0 µM,65%
same,growth inhibition,[4]; at 33.0 µM,66%
same,growth inhibition,[4]; at 100.0 µM,65%
same,growth inhibition,[5]; at 1.2 µM,34%
same,growth inhibition,[5]; at 3.7 µM,54%
same,growth inhibition,[5]; [17],55%
same,growth inhibition,[5]; at 11.0 µM,59%
same,growth inhibition,[5]; at 33.0 µM,59%
same,growth inhibition,[5]; [18],77% (active)
same,growth inhibition,[5]; at 50.0 µM,61.8%
same,growth inhibition,[5]; at 100.0 µM,60%
same,growth inhibition,[6]; at 1.2 µM,27%
same,growth inhibition,[6]; at 3.7 µM,45%
same,growth inhibition,[6]; [17],41%
same,growth inhibition,[6]; at 11.0 µM,53%
same,growth inhibition,[6]; at 33.0 µM,53%
same,growth inhibition,[6]; [18],61%
same,growth inhibition,[6]; at 50.0 µM,44.2%
same,growth inhibition,[6]; at 100.0 µM,52%
same,growth inhibition,[7]; at 1.2 µM,57%
same,growth inhibition,[7]; at 3.7 µM,74% (active)
same,growth inhibition,[7]; at 11.0 µM,83% (active)
same,growth inhibition,[7]; at 33.0 µM,76% (active)
same,growth inhibition,[7]; at 100.0 µM,74% (active)
same,growth inhibition,[8]; [17],67%
same,growth inhibition,[8]; [18],78% (active)
same,growth inhibition,[8]; at 50.0 µM,68.2%
same,growth inhibition,[9]; at 1.2 µM,29%
same,growth inhibition,[9]; at 3.7 µM,51%
same,growth inhibition,[9]; at 11.0 µM,62%
same,growth inhibition,[9]; at 33.0 µM,65%
same,growth inhibition,[9]; at 100.0 µM,68%
same,growth inhibition,[10]; [17],22%
same,growth inhibition,[10]; [18],81% (active)
same,growth inhibition,[10]; at 50.0 µM,63%
same,growth inhibition,[11]; at 1.2 µM,27%
same,growth inhibition,[11]; at 3.7 µM,54%
same,growth inhibition,[11]; [17],14%
same,growth inhibition,[11]; at 11.0 µM,69%
same,growth inhibition,[11]; at 33.0 µM,69%
same,growth inhibition,[11]; [18],84% (active)
same,growth inhibition,[11]; at 50.0 µM,71% (active)
same,growth inhibition,[11]; at 100.0 µM,66%
same,growth inhibition,[12]; at 1.2 µM,31%
same,growth inhibition,[12]; at 3.7 µM,57%
same,growth inhibition,[12]; at 11.0 µM,64%
same,growth inhibition,[12]; at 33.0 µM,61%
same,growth inhibition,[12]; at 100.0 µM,57%
same,growth inhibition,[13]; at 1.2 µM,22%
same,growth inhibition,[13]; at 3.7 µM,47%
same,growth inhibition,[13]; at 11.0 µM,53%
same,growth inhibition,[13]; at 33.0 µM,53%
same,growth inhibition,[13]; at 100.0 µM,50%
same,growth inhibition,[14]; at 1.2 µM,48%
same,growth inhibition,[14]; at 3.7 µM,67%
same,growth inhibition,[14]; at 11.0 µM,72% (active)
same,growth inhibition,[14]; at 33.0 µM,72% (active)
same,growth inhibition,[14]; at 100.0 µM,70% (active)
same,growth inhibition,[15]; [17],31%
same,growth inhibition,[15]; [18],86% (active)
same,growth inhibition,[15]; at 50.0 µM,57.5%
